# Source: PubChem BioAssay AID588795 (National Center for Advancing Translational Sciences (NCATS), 2011)
# Where “and” joins values, the source holds several entries; their conditions need not be identical. Equal values may be shown once. Out of some 390,000 compounds screened, about 1,400 (0.36%) were called active. Another 2% or so got no clear call; they are omitted. The call rests on the fitted dose curve; in most records, active means well fitted inhibition curve with a large enough effect; inconclusive means small, poorly fitted or top-dose-only effect; inactive means no such curve, though single readings can be large or run the other way. Many of the other results were omitted from the sample, so actives are more common in it than they were. Where a structure was tested more than once in an assay, its records may differ in their call.
# Target: Flap endonuclease 1 (Homo sapiens) (UniProt P39748)
# Assay: qHTS Assay for the Inhibitors of Human Flap endonuclease 1 (FEN1). Further: nearly all actives have a fitted effect of over 65% in size.
# Details: Recombinant FEN1 flap cleavage, fluorescence, 15 min; series mostly up to 114 µM; activity change, negative = inhibition: at the top concentration
# Source text: The major human flap endonuclease FEN1 is an efficient structure-specific enzyme that recognizes and cleaves a 5'-unannealed DNA flap. It belongs to the RAD2 family nucleases, which are involved in DNA metabolism and are highly conserved in prokaryotes and eukaryotes. FEN1 is a key enzyme in DNA replication, repair and maintenance of genomic stability. 5'-flap removal by FEN1 is critical for Okazaki fragment processing during lagging strand DNA synthesis, long-patch base excision repair (LP BER), and regulating or facilitating recombination events. […] Deletion of the yeast FEN1 gene, i.e. rad27, results in an increased frequency of short DNA (3-32 bp) repeats, micro- and mini-satellite formation, trinucleotide repeat expansion, spontaneous recombination events, and a severe growth defect in association with cell cycle arrest in late S/G2 phase. […] Cells from fen1-/- blastocysts show increased apoptotic cell death after ionizing radiation treatment, and chicken cells lacking the fen1 gene are hypersensitive to DNA alkylating agents, e.g. methylmethane sulfonate (MMS) and N-methyl-N'-nitro-N-nitrosoguanidine (MNNG), as well as hydrogen peroxide.
# NIH Chemical Genomics Center [NCGC]
# NIH Molecular Libraries Probe Centers Network [MLPCN]
# Assay Submitter (PI): David Wilson, National Institute of Aging
# Three uL of reagents (buffer in column 3 and 4 as negative control and 10 nM FEN1 in columns 1, 2, and 5-48) were dispensed into 1,536-well black solid-bottomed plate. Compounds (23 nL) were transferred via Kalypsys pin tool equipped with 1536-pin array (10 nL slotted pins, V&P Scientific, San Diego, CA). The plates were then incubated for 15 min at room temperature, and 1 uL substrate (50 nM final concentration) were added to start the reaction read twice at 0 min read and 15 min on ViewLux reader. Throughout the screen, reagent bottle and all liquid lines were chilled and made light-tight to minimize reagent degradation. All screening operations were performed on a fully integrated robotic system (Kalypsys, San Diego, CA) containing one RX-130 and two RX-90 anthropomorphic robotic arms (Staubli, Duncan, SC). Library plates were screened starting from the lowest and proceeding to the highest concentration, and a "double-dipping" step of the highest concentration was required to access higher concentrations of compounds. Vehicle-only plates, with DMSO being pin-transferred to the entire column 5-48 compound area, were inserted uniformly at the beginning and the end of each library in order to monitor for and record any shifts in the background, which can be affected by reagent dispensers or loss in enzyme activity overtime. Screening data was corrected, normalized, and concentration-effect relationships were derived by using publicly-available curve fitting algorithms developed in-house (http://ncgc.nih.gov/pub/openhts). A four parameter Hill equation was fitted to the concentration-response data by minimizing the residual error between the modeled and observed responses.
# On the % scale 0 is the no-effect control and ±100 the full control effect; potency means the concentration at half of the fitted maximal effect.
# Chain of Flap endonuclease 1 (Homo sapiens) (P39748 whole entry, looked up): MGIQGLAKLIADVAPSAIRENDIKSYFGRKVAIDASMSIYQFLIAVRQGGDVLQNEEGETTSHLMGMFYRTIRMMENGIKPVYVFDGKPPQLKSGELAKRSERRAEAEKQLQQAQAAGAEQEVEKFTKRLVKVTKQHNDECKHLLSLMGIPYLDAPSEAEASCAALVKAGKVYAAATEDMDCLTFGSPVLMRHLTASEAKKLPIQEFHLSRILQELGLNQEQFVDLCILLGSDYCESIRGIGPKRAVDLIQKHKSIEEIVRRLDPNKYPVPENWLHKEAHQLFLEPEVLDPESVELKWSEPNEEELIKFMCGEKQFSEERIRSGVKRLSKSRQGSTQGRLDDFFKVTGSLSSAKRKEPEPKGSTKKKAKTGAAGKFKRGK
SMILES,"activity change, negative = inhibition",Potency
Cn1nnc2c(N3CCN(c4ccccc4)CC3)ncnc21,-13.6% (inactive),
COc1ccc(Cc2nnc(NC(=O)Cc3cccs3)s2)cc1,,56.2 µM (active)
CCc1ccc(NC(=O)CN2C(=O)C(c3ccccc3)=NC23CCCCCC3)cc1,-26.4% (inactive),
COC(=O)CCCC1=CC2=CC(=O)C(C)(OC(=O)c3cccs3)C(=O)C2=CN1c1cccc(C#N)c1 (configuration not stated),-1.74% (inactive),
CC(C)(C)c1ccc(C(=O)C[n+]2cccc3cc(Cl)ccc32)cc1,-3.13% (inactive),
Nc1nc(N)c(N=O)c(N)n1,-13.9% (inactive),
O=C(C1COc2ccccc2O1)N(Cc1cccnc1)c1nc2c(F)cc(F)cc2s1 (configuration not stated),-15% (inactive),
Cn1c(COc2ccccc2C(C)(C)C)nc2ccccc21,-2.63% (inactive),
CCC(=C/c1sc2ccc3ccccc3c2[n+]1C)/C=C1\Sc2ccc3ccccc3c2N1C,,12.6 µM (active)
O=S(=O)(Nc1cccc2cccnc12)c1cccc2cccnc12,2.67% (inactive),
CC(C)(C(=O)NO)c1ccccc1,-6.25% (inactive),
Oc1ccc(Br)cc1C1C=C(c2ccc3c(c2)OCO3)NC(c2ccc(Cl)cc2)N1 (configuration not stated),-18% (inactive),
COc1cc(OC)c2c(C)cc(=O)oc2c1C(CCN1CCCCC1)c1ccc(N(C)C)cc1 (configuration not stated),-18.3% (inactive),
O=c1cc(-c2ccccc2)n2c(SCc3ccccc3)nnc2[nH]1,-5.27% (inactive),
CCOc1ccc(NC(=O)c2ncoc2-c2ccco2)cc1,-10.3% (inactive),
COCCNC(=O)Nc1ccc2nc(-c3ccco3)c(-c3ccco3)nc2c1,,11.2 µM (active)
COc1ccc(CCNC(=O)C(=O)NCC(c2ccco2)S(=O)(=O)c2cccs2)cc1OC (configuration not stated),-4.25% (inactive),
CC(=O)c1ccc[n+](C(C)CCC(C)[n+]2cccc(C(C)=O)c2)c1 (configuration not stated),-9.54% (inactive),
CCCCOc1ccc(C(=O)NO)cc1,0.524% (inactive),
COc1ccccc1CNC(=O)C(=O)NCC(c1ccco1)S(=O)(=O)c1ccc(F)cc1 (configuration not stated),11.7% (inactive),
O=C1CCC[C@@H]2C[C@@]3(C[C@@H]4CCN1[C@H]24)Nc1ccccc1NC3=NCc1ccccc1,-1.02% (inactive),
O=C1NC(c2ccc(-c3ccccc3[N+](=O)[O-])o2)C(C(=O)c2ccc(Cl)cc2)C(O)(C(F)(F)F)N1 (configuration not stated),-22.5% (inactive),
Cc1ccc(Cl)cc1NC(=O)/C(C#N)=C\c1cn(Cc2ccc(F)cc2)c2ccccc12,,89.1 µM (active)
Cc1ccc(-c2nnc(SCC(=O)NCc3ccccc3)nc2-c2ccc(C)cc2)cc1,-14.6% (inactive),
CCOC(=O)c1[nH]c2ccc(OC)cc2c1NC(=O)N1CCOCC1,-2.89% (inactive),
Cc1csc[n+]1CCC1CCCCC1,3.23% (inactive),

SMILES,"activity change, negative = inhibition",Potency
CCCCOc1ccc(CN2C(=O)C(=O)c3cc(Br)cc(C)c32)cc1OC,-12.5% (inactive),
Cc1cccc(-c2nnc(SC(C)C(=O)Nc3ccccc3)n2C)c1 (configuration not stated),-6.04% (inactive),
CC(=O)Nc1cccc(C(=O)OCC(=O)c2ccc3c(c2)OCO3)c1,1.33% (inactive),
c1ccc(Cn2nnc3c(N4CCCCC4)ncnc32)cc1,14.5% (inactive),
COc1ccc(CCn2c3c(c(=O)[nH]c2=S)CN(C(C)C)CN3)cc1OC,1.65% (inactive),
COc1ccccc1Nc1cc(C(=O)NCCCN(C)C2CCCCC2)c2ccccc2n1,3.77% (inactive),
CC(C)(C)n1ncc2c(=O)n(Cc3ccc(Cl)cc3)cnc21,,inactive and 39.8 µM (active)
O=C(c1ccc2c(=O)n(Cc3ccco3)c(=S)[nH]c2c1)N1CCCC1,5.1% (inactive),
O=C1C(Cl)=C(Oc2ccccc2)C(=O)c2ccccc21,,56.2 µM (active)
CCOc1ccccc1N(CC)C(=O)Nc1cn(C)c(=O)c2ccccc12,-6.42% (inactive),
N#Cc1ccc[n+](CC(=O)c2ccc(F)cc2)c1,17% (inactive),
COc1ccc(Nc2cc(C(=O)NCCCN(C)c3ccccc3)c3ccccc3n2)c(OC)c1,1.8% (inactive),
CN1C(=O)/C(=C/c2ccco2)SC1=Nc1cccc(C(=O)O)c1,,50.1 µM (active)
CCOC(=O)c1c(C)[nH]c(CCC(=O)NCCCN2CCN(c3cccc(Cl)c3)CC2)c1C,-10.7% (inactive),
CCN(CC)/[N+]([O-])=N/OCOC(=O)Cc1c(C)n(C(=O)c2ccc(Cl)cc2)c2ccc(OC)cc12,-21% (inactive),
CCc1ccc(OCCCn2c(CCCNC(=O)C3CCCCC3)nc3ccccc32)cc1,7.45% (inactive),
N#Cc1ccc[n+](CC(=O)c2ccc(O)c(O)c2)c1,,2 µM (active)
O=C(O)c1c(Br)c(Br)c(Br)c(Br)c1C1c2ccc(O)cc2Oc2cc(O)ccc21,,3.98 µM (active)
CN(C)c1ccc(/C=C2\C=Cc3ccccc32)cc1Br,-23.9% (inactive),
c1ccc2cc3c(NCCN4CCOCC4)ccnc3cc2c1,,17.8 µM (active)
CC(C)(C)OC(=O)N(Cc1ccco1)S(=O)(=O)c1ccccc1Br,-3.86% (inactive),
OCC(O)C(O)C(O)C(O)C=Nc1ccc(/C=C/c2ccnc3ccccc23)cc1 (configuration not stated),5.86% (inactive),
CCN(CC)C(=O)CSC(Nc1cccc(F)c1)=C(C#N)C#N,-0.693% (inactive),
O=C(NNC(=O)c1ccccc1O)c1ccccc1O,-1.19% (inactive),
O=C(NCCSc1ccccc1)c1ccco1,-3.87% (inactive),
O=C(COc1ccccc1C(=O)Nc1ccccc1)Nc1cccc(F)c1,2.36% (inactive),
